Source: PubChem BioAssay
JMJD2A Tudor inh: blocks the human JMJD2A Tudor domain. O75164. AlphaScreen JMJD2A-Tudor / H3K4me3 peptide binding. Potency, µM (highest dose often 114 µM), for inactives: at the top dose activity change, negative = inhibition, actives largely listed as inhibitors. 390,000 compounds, 4.4% hits. AID 504339; also: potency is read from the fitted curve at half-maximal effect; % is scaled to controls: 0 for no effect and ±100 for the full control effect; nearly all actives have a fitted effect of over 50% in size
HP1b chromo inh: blocks HP1-beta chromodomain binding to methylated histone tails | 390,000 compounds, 0.56% hits | Potency, µM (highest dose often 114 µM), inactives show at the highest dose activity change, negative = inhibition, hits mostly inhibitors | AlphaScreen HP1-beta / biotin-H3K9me3 peptide binding; also: potency is read from the fitted curve at half-maximal effect; nearly all actives have a fitted effect of over 70% in size
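AlphaScreen: HP1-beta (50 nM) preformed 30 min with biotin-H3(1-18)K9me3 peptide (50 nM) in PBS pH 7.4, 0.01% Tween-20. Compound added for 30 min at RT, then streptavidin donor/nickel chelate acceptor beads (10 ug/mL) for 30 min.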
KDM4E inh: blocks human JMJD2E demethylase activity | B2RXH2 | JMJD2E catalytic domain, FDH-coupled NADH fluorescence (FDH is formaldehyde dehydrogenase) | Potency, µM (series often up to 57.1 µM), for inactives: top-dose activity change, negative = inhibition, hits mostly inhibitors | 230,000 compounds, 1.6% hits; active = well fitted inhibition curve with a large enough effect, not every such curve was filed as active; inconclusive = small, poorly fitted or top-dose-only effect, or another doubt; inactive = no such curve, though single readings can be large or run the other way;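 also: potency is read from the fitted curve at half-maximal effect; 0% = wells with enzyme and -100% = buffer wells without enzyme; nearly all actives have a fitted effect of over 50% in size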
L3MBTL1 inh: blocks human L3MBTL1. 230,000 compounds, 0.66% hits. Potency, µM (series often up to 57.1 µM), for inactives: at the top dose activity, negative = inhibition, hits mostly inhibitors. Q9Y468. AlphaScreen L3MBTL1–H3K9me1 peptide binding; also: potency is read from the fitted curve at half-maximal effect; % is scaled to controls: 0 for no effect and ±100 for the full control effect; nearly all actives have a fitted effect of over 60% in size
Target sequence (Q9Y468 whole entry, looked up): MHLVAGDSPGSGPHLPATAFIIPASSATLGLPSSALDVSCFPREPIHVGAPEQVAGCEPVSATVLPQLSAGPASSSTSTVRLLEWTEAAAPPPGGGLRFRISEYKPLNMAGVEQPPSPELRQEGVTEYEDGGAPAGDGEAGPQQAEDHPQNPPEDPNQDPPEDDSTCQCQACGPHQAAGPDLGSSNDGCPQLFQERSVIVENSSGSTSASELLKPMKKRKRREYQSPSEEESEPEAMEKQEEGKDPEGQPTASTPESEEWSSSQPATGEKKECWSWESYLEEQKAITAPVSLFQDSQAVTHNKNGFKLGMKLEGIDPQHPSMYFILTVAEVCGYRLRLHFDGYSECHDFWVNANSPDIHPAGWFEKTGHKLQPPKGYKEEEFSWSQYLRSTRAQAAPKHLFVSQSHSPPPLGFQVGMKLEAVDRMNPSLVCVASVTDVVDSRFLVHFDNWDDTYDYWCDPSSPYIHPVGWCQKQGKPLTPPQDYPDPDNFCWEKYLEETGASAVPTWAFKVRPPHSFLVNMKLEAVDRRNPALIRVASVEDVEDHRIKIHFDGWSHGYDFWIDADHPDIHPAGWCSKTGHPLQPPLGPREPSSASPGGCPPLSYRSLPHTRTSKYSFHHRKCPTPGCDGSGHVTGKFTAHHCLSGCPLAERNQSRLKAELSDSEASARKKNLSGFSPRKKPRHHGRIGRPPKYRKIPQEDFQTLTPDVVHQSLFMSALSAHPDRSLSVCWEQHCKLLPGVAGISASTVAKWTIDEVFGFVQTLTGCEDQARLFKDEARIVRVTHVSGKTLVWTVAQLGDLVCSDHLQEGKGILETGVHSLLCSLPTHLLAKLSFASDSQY
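First, the protein-peptide complex forms for 30 min at room temperature (L3MBTL1 50 nM, biotinylated H3K9me1 peptide 75 nM). Next, compounds are pin-transferred and incubated 30 min. Finally, AlphaScreen beads are added and read after 30 min.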
PI5P4K alpha inh: PI5P4K alpha (human) kinase inhibition; 330,000 compounds, 1.2% hits; P48426; PI5P4Kalpha enzyme, ADP-Glo luminescence, 60 min; active compounds read low; max response, %; active = max response of -50% or lower; inconclusive = between -30% and -50%; inactive = -30% or higher; also: value at the top dose of about 77 µM; % is scaled to controls: 0 for no effect and ±100 for the full control effect
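Single end-point luminescence (ADP-Glo) quantified ADP from PI5P4Kalpha turnover; ATP 5 microM final, 1 h at RT, 0.1% CHAPS and 0.28 mM EGTA in HEPES pH 7.4.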
BAZ2B inh: inhibitors of human BAZ2B bromodomain; AlphaScreen BAZ2B-H3K14Ac peptide displacement; Potency, µM (doses to about 114 µM), without a hit: at the highest dose activity change, negative = inhibition, most hits filed as inhibitors; 360,000 compounds, 4.4% hits; also: potency is read from the fitted curve at half-maximal effect; % is scaled to controls: 0 for no effect and ±100 for the full control effect; nearly all actives have a fitted effect of over 60% in size
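BAZ2B 50 nM plus b-H3(5-23)K14Ac 50 nM, PBS pH 7.4/0.01% Tween-20, 30 min RT; compound added (max 110 uM), 30 min RT; streptavidin donor/Ni-chelate acceptor beads 10 ug/mL final, 20 min dark; AlphaScreen read.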
Active calls of the source: *; ? = inconclusive; nt = no result given; ! = not active in a repeat; [ ] = dose if it differs, or a comment. Most compounds without a hit are left out; they make up all but 5.7% or so of the library. Unless noted, calls follow the shape of the dose curve; as a rule, active = well fitted inhibition curve with a large enough effect; inconclusive = small, poorly fitted or top-dose-only effect; inactive = no such curve, though single readings can be large or run the other way.

SMILES | JMJD2A Tudor inh | HP1b chromo inh | KDM4E inh | L3MBTL1 inh | PI5P4K alpha inh | BAZ2B inh
Cc1ccc(CSCC(=O)N2CCN(c3cc(Cl)ccc3C)CC2)cc1 | 25% | 82% | nt | nt | nt | 45%
Cc1ccc(Nc2c(-c3ccc(N(C)C)cc3)nc3ccccn23)cc1 | 7.9µM* | ? | nt | nt | nt | -20%
COc1cc(OC)cc(-c2sc3ccc(OC)cc3c2-c2ccc(OCCN3CCCCC3)cc2)c1 | 20µM* | -32% | nt | -2% | 18 | nt
COc1ccc(N2CCN(CCNC(=O)Nc3ccc([N+](=O)[O-])cc3OC)CC2)cc1 | 50µM* | ? | nt | nt | 7 | ?
CC1NC(=O)c2ccccc2-n2c1nc1cc(F)ccc1c2=O (centres undefined) | nt | nt | nt | 2% | nt | 6%
COc1ccc(-n2cc(-c3ccc4c(c3)OCO4)n(CC(=O)Nc3cccc(C)c3C)c2=O)c(OC)c1 | ? | -20% | nt | nt | nt | ?
CN(C)CCN(Cc1ccccc1)c1ccccn1 | -16% | 70% | 32µM*! | 5% | 3 | 5%
O=C(CSc1oc(-c2ccc(F)cc2)nc1S(=O)(=O)c1ccccc1)c1ccc(Cl)cc1 | -1% | 22% | nt | nt | nt | -3%
CCOc1ccc(C(=O)Nc2cccc(-c3nc4cc(Cl)cc(Cl)c4o3)c2)cc1 | -10% | 25% | nt | nt | nt | 2%
OC(CNCC1CCCO1)Cn1c2ccc(Cl)cc2c2cc(Cl)ccc21 (centres undefined) | -9%[57.1 µM] | 18% | -22% | -5% | 11 | -35%
N#Cc1c(-n2ncnc2-c2ccc(F)cc2)sc2c1CCCCC2 | ? | ? | nt | nt | nt | 7.1µM*
CCOc1ccc(NC(=S)N/N=C(\C)Cc2ccc(OC)cc2)cc1 | 7.1µM* | -24% | -6% | -8% | 0 | ?
O=C(COC(=O)C1CCN(c2ccc(C(F)(F)F)cn2)CC1)Nc1ccc(F)cc1[N+](=O)[O-] | ? | ? | nt | -20% | 8 | ?
COc1ccc(N2CCN(C(c3ccccc3)c3nnc(-c4ccccc4Cl)o3)CC2)cc1 (centres undefined) | 50µM* | ? | nt | nt | nt | 40µM*
COc1ccc(CNCCC(c2ccc(C)cc2)c2ccco2)cc1 (centres undefined) | 25µM* | ? | nt | nt | nt | 79µM*
COc1ccc2[nH]c3c(c2c1)CCNC3c1ccc([N+](=O)[O-])o1 (centres undefined) | 50µM* | -9% | nt | nt | ? | ?
Cc1ccc(O)c(C(=O)c2cnn(C(=O)c3cccc(S(=O)(=O)N(C)C)c3)c2)c1 | -22% | 39% | nt | 6% | -5 | -3%
CCOc1ccc(CNS(=O)(=O)c2ccc3[nH]c4c(c3c2)CCCC4)cc1OC | ? | ? | nt | nt | nt | 45µM*
O=[N+]([O-])c1cc(C(F)(F)F)cc([N+](=O)[O-])c1NCCNC(=S)Nc1ccc(Cl)c(Cl)c1 | 32µM* | -31% | -8% | -22% | 3 | 25µM*
O=C(O)CN1C(=O)/C(=C/c2ccsc2)SC1=S | -12% | 23% | -14% | 6% | -14 | 79µM*
O=C(/C=C/c1ccccc1)NC(=S)NNC(=O)c1ccco1 | -5% | 15% | ? | 84% | -23 | -1%
CCN(CC)CCN(C(=O)c1cc2ccccc2cc1OC)c1nc2ccc(OC)cc2s1 | ? | -6% | nt | nt | 2 | ?
COc1ccc(C2C(=O)N(C3CCC(C)CC3)CC(=O)N2Cc2ccccc2Cl)cc1OC (centres undefined) | -34% | 13% | nt | nt | nt | -19%
CCCS(=O)(=O)N1CC(=O)N(c2cccc(F)c2)C(C)(C(=O)NC2CCCCCC2)C1 (centres undefined) | -6% | 36% | nt | nt | nt | 2%
Cc1cc2nc3c(=O)n(C4CCCCC4)c(=O)[nH]c3nc2cc1N | 2% | 3% | 0% | -27% | ? | -23%
SMILES | JMJD2A Tudor inh | HP1b chromo inh | KDM4E inh | L3MBTL1 inh | PI5P4K alpha inh | BAZ2B inh
COc1ccc(NC(=O)CN(C)CC(=O)Nc2ccccc2SC)cc1 | 32µM* | ? | ? | 11% | -6 | 20µM*
COc1cc(OC)c(N(C)C(=O)c2sc3nc4n(c(=O)c3c2C)CCCCC4)cc1Cl | ? | 20% | nt | nt | nt | 50µM*
COc1ccccc1Nc1nc(NCCO)c2ccccc2n1 | nt | nt | 2% | 3% | nt | -4%
Cc1ccc(O)c(/C=N/NC(=O)c2[nH]ncc2Br)c1 | -1% | 43% | 3.2µM* | -9% | 2 | 6%
C=CC(=O)Nc1cccc(N(C)c2ccnc(Nc3ccc(N4CCN(C)CC4)cc3)n2)c1 | 14µM* | 50µM* | nt | nt | -65* | nt
Cc1cc(CNC(=O)[C@]2(C(F)(F)F)C[C@H](CCC3CCCCC3)CCCO2)nn1C | -18% | 27% | nt | nt | nt | nt
O=C(CCN1C(=O)/C(=C/c2ccc(Cl)cc2)SC1=S)Nc1cccnc1 | -19% | -16% | nt | nt | 1 | 1%
CC(C)S(=O)(=O)c1cnc(-c2ccccn2)nc1N | 50µM* | 17% | -9% | -15% | 3 | 56µM*
CC(=O)NN1C(=O)/C(=C\c2ccc(O)cc2)SC1=S | -17% | -16% | -5% | -22% | -14 | -34%
OC1(CC#CCN2CCCCC2)c2ccccc2-c2ccccc21 | -12% | 26% | 8% | ? | -2 | -13%
Cc1cccc(NC(=S)NCc2ccc3c(c2)cc(C)n3C)c1C | 35µM* | ? | -4% | -22% | -1 | 35µM*
C(=N/n1c2ccccc2c2ccccc21)/c1ccco1 | ? | 35µM* | -11% | ? | 13 | 8.9µM*
O=C(OCC#CCSc1nnc(-c2cccc3ccccc23)o1)c1sc2ccccc2c1Cl | 3% | nt | nt | nt | nt | nt
O=c1cc(CSc2ccccc2)[nH]c2ccc(F)cc12 | -13% | 20%[57 µM] | nt | nt | nt | 7%
Nc1n[nH]c(C2CC2)c1N=Nc1ccc(Cl)c(Cl)c1 | ? | ? | -4% | ? | 48 | 15%
CCC1(C)CC2(CCCN(CCC(=O)c3ccccc3)C2)CCO1 (centres undefined) | -9% | 31% | 5% | -16% | 2 | 1%
CN(C)S(=O)(=O)c1cccc(NC(=S)N/N=C/c2ccc(O)c(O)c2O)c1 | 20µM* | ? | 7.9µM* | 1.6µM* | -97* | 4.5µM*
CCc1ccccc1NC(=O)CCS(=O)(=O)c1ccc(OC)cc1 | 89µM* | ? | nt | nt | -10 | ?
CC(=O)c1ccc(-c2cnc3c(NC=O)cc(-c4cccc(C(=O)N(C)C)c4)cn23)cc1 | nt | nt | nt | nt | -59* | nt
CC(/C=C1\SC(=S)N(NC(=O)c2ccc(O)cc2)C1=O)=C\c1ccccc1 | ? | ? | 2% | ? | -11 | 32µM*
O=C(Nc1ccc(F)cc1)Nc1ccc(N2CCCC2)c(S(=O)(=O)Nc2ccccc2Cl)c1 | -33% | 6% | 22µM* | -13% | -1 | -12%
CC(C)(C)c1[nH]nc2c1C(c1cccnc1)C(C#N)=C(N)O2 (centres undefined) | -9% | 82% | 7% | -2% | nt | -5%
